Results as given in PubChem BioAssay.
Measured potencies and affinities stand elsewhere. The source made the active and inactive calls.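 The calls were made as follows, unless noted: active = primary screen inhibitor hit that blocks the TRPC4 channel at some tested dose, yielding a dose curve; inactive = the rest.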

The molecules below were run against Short transient receptor potential channel 4 (Mus musculus) (UniProt Q9QUQ5) (assay: potentiation of DAMGO-evoked TRPC4 calcium signal – cell-based, HEK293 TRPC4/mu-opioid, Fluo-4 calcium, EC20 DAMGO, dose response (AID 434941;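 active = earlier screen potentiator hit that boosts the TRPC4 ion channel at some dose, with a dose response; inactive = no potentiation, no dose response, or not a prior hit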;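 also: calcium entry triggered by an EC20 dose of DAMGO at the co-expressed mu-opioid receptor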)). Conditions: HEK293 TRPC4/mu-opioid cells, Fluo-4 calcium fluorescence; series mostly up to 20 µM.
Sequence of Short transient receptor potential channel 4 (Mus musculus) (Q9QUQ5 whole entry, looked up): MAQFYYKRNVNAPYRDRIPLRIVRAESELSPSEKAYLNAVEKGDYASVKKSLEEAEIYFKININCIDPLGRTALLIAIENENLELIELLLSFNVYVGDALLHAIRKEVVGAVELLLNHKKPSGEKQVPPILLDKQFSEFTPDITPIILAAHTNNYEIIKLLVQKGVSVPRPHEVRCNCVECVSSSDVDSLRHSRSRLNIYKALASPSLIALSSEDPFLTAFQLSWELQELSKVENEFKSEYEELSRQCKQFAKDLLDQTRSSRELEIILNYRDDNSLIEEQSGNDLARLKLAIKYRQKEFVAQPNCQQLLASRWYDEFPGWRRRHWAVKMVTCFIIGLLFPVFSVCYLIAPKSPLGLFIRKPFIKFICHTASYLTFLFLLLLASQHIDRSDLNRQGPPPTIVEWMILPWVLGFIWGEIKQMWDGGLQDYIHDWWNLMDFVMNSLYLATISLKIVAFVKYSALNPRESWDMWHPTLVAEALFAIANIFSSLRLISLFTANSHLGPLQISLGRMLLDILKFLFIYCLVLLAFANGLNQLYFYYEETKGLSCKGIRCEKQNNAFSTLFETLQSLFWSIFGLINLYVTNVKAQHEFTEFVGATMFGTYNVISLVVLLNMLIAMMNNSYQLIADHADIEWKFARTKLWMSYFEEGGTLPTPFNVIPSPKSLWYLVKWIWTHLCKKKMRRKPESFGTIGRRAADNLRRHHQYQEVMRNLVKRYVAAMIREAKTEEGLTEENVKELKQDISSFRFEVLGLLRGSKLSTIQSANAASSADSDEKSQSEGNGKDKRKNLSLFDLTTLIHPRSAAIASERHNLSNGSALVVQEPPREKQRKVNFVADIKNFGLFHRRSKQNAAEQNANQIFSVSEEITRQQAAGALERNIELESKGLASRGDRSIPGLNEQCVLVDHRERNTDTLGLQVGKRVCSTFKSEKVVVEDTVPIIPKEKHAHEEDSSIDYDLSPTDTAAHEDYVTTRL

outcome, inactive:
CC(C)C(=O)N1CCN(c2nc(-c3ccccc3)c3c(c2C#N)CCCC3)CC1
CC(=O)n1cc([C@@H]2C=C(C(=O)NCc3ccccc3)O[C@H](OCc3ccc(CO)cc3)C2)c2ccccc21
CCN1CCN(c2nc(N)c([N+](=O)[O-])c(Nc3ccc(C)c(C)c3)n2)CC1
CN1/C(=C\C=[N+](C)c2ccccc2)C(C)(C)c2ccccc21
COc1cc(NC(=O)C(C)Oc2ccccc2)cc(OC)c1 (stereo not drawn)
CCCCc1ccc(NC(=O)CSc2nnc(C)c(=O)n2N)cc1
O=C(COc1ccc(Br)cc1Cl)c1ccc[nH]1
Clc1cc(/C=N\NC2=NCCN2)cc(Cl)n1
Cc1cc(OCC(=O)N2CCCC2)cc(C)c1Cl
CCOC(=O)CC(NS(=O)(=O)c1ccc(OC)c(C)c1)c1cccc([N+](=O)[O-])c1 (stereo not drawn)
O=C(COc1coc(CN2CCN(c3ccccc3F)CC2)cc1=O)Nc1ccccc1
CN(C)CCCNC(=O)/C=C/c1ccc(OCc2c(F)cccc2Cl)cc1
CC(C)c1cccc(OCCCCN(C)C)c1
CNc1oc(-c2ccccc2Cl)nc1P(=O)(c1ccccc1)c1ccccc1
Cc1ccc(C(=O)C[n+]2cccc3cc(C)ccc32)cc1
CCCN1CCN(C(=S)NCc2ccc(Cl)cc2)CC1
CC(=O)Nc1nc(-c2ccc3c(c2)CCN3C(=O)C2CC2)c(C)s1
COC(=O)c1ccccc1NC(=O)CCC(=O)N1CC(C)Oc2ccc(C)cc21 (stereo not drawn)
CN1CCN(S(=O)(=O)c2ccc(Br)c3ccccc23)CC1
CC(C)(C)C(=O)NCCCc1nc2ccccc2n1CCCOc1ccc(Cl)cc1
CCN(CC)c1ccc(CNc2nc3ccccc3n2CCN2CCCCC2)cc1
O=[N+]([O-])c1ccc(S(=O)(=O)NCCCc2ccccc2)cc1
CC(=O)c1ccc(OCC(O)CN2CCN(S(=O)(=O)c3c(C)cc(C)cc3C)CC2)cc1 (stereo not drawn)
CC(=O)c1ccc(N2CCN(c3ccc(S(=O)(=O)NCCCN(C)C)cc3[N+](=O)[O-])CC2)cc1
C=CCn1c(SCCN2CCCCC2)nc2c1c(=O)[nH]c(=O)n2C
CCCN(C(=O)COC(=O)C12CCC(=O)N1c1ccccc1S2)c1c(N)n(Cc2ccccc2)c(=O)[nH]c1=O (stereo not drawn)
Cc1cc(C(=O)CN2C(=O)C(=O)N(CC(C)C)C2=O)c(C)n1-c1ccccc1F
C/C(=N\NC(=O)COc1ccc(C)cc1C(C)C)c1ccc(-n2ccnc2)cc1
COc1cc(/C=C2\C(=O)ON=C2c2ccccc2)cc(Cl)c1O
CN(CC(=O)Nc1ccc(F)cc1)C(=O)COC(=O)C1CCN(c2ccc(C(F)(F)F)cn2)CC1
CCCN(CCC)CCCNC(=O)c1cc2c(=O)n(C)c3ccccc3c2n1C
COc1ccccc1CC(=O)N1CCN(S(=O)(=O)c2ccccc2)CC1
O=C(COc1ccccc1)NC1CCCCCCC1
O=C(CC1C(=O)NCCN1C(=O)Nc1ccccc1)Nc1cc(Cl)cc(Cl)c1 (stereo not drawn)
COc1ccc(NS(=O)(=O)c2cccc(C(=O)N3CCN(Cc4cc(OC)ccc4OC)CC3)c2)cc1
Cc1ccc(C(=O)c2no[n+]([O-])c2C(=O)c2ccc(C)cc2)cc1
O=C(NC1CCCC1)c1cc2ccccc2o1
COc1ccc(-n2cc(CNCc3cccnc3)c(-c3cccc(F)c3)n2)cc1
CN1CCCN(Cc2cccc3ccccc23)CC1

The molecules below were run against Short transient receptor potential channel 4 (Mus musculus) (UniProt Q9QUQ5) (assay: block of DAMGO-driven TRPC4 calcium entry – cell-based, HEK293 TRPC4/mu-opioid, Fluo-4 calcium, dose response (AID 434942)). Conditions: HEK293 TRPC4/mu-opioid cells, DAMGO-evoked Fluo-4 calcium ratio; series mostly up to 20 µM.

outcome, inactive:
CC(C)C(=O)N1CCN(c2nc(-c3ccccc3)c3c(c2C#N)CCCC3)CC1
CC(=O)n1cc([C@@H]2C=C(C(=O)NCc3ccccc3)O[C@H](OCc3ccc(CO)cc3)C2)c2ccccc21
CCN1CCN(c2nc(N)c([N+](=O)[O-])c(Nc3ccc(C)c(C)c3)n2)CC1
CN1/C(=C\C=[N+](C)c2ccccc2)C(C)(C)c2ccccc21
COc1cc(NC(=O)C(C)Oc2ccccc2)cc(OC)c1 (stereo not drawn)
CCCCc1ccc(NC(=O)CSc2nnc(C)c(=O)n2N)cc1
O=C(COc1ccc(Br)cc1Cl)c1ccc[nH]1
Clc1cc(/C=N\NC2=NCCN2)cc(Cl)n1
Cc1cc(OCC(=O)N2CCCC2)cc(C)c1Cl
CCOC(=O)CC(NS(=O)(=O)c1ccc(OC)c(C)c1)c1cccc([N+](=O)[O-])c1 (stereo not drawn)
O=C(COc1coc(CN2CCN(c3ccccc3F)CC2)cc1=O)Nc1ccccc1
CN(C)CCCNC(=O)/C=C/c1ccc(OCc2c(F)cccc2Cl)cc1
CC(C)c1cccc(OCCCCN(C)C)c1
CNc1oc(-c2ccccc2Cl)nc1P(=O)(c1ccccc1)c1ccccc1
Cc1ccc(C(=O)C[n+]2cccc3cc(C)ccc32)cc1
CCCN1CCN(C(=S)NCc2ccc(Cl)cc2)CC1
CC(=O)Nc1nc(-c2ccc3c(c2)CCN3C(=O)C2CC2)c(C)s1
COC(=O)c1ccccc1NC(=O)CCC(=O)N1CC(C)Oc2ccc(C)cc21 (stereo not drawn)
CN1CCN(S(=O)(=O)c2ccc(Br)c3ccccc23)CC1
CC(C)(C)C(=O)NCCCc1nc2ccccc2n1CCCOc1ccc(Cl)cc1
CCN(CC)c1ccc(CNc2nc3ccccc3n2CCN2CCCCC2)cc1
O=[N+]([O-])c1ccc(S(=O)(=O)NCCCc2ccccc2)cc1
CC(=O)c1ccc(OCC(O)CN2CCN(S(=O)(=O)c3c(C)cc(C)cc3C)CC2)cc1 (stereo not drawn)
CC(=O)c1ccc(N2CCN(c3ccc(S(=O)(=O)NCCCN(C)C)cc3[N+](=O)[O-])CC2)cc1
C=CCn1c(SCCN2CCCCC2)nc2c1c(=O)[nH]c(=O)n2C
CCCN(C(=O)COC(=O)C12CCC(=O)N1c1ccccc1S2)c1c(N)n(Cc2ccccc2)c(=O)[nH]c1=O (stereo not drawn)
Cc1cc(C(=O)CN2C(=O)C(=O)N(CC(C)C)C2=O)c(C)n1-c1ccccc1F
C/C(=N\NC(=O)COc1ccc(C)cc1C(C)C)c1ccc(-n2ccnc2)cc1
COc1cc(/C=C2\C(=O)ON=C2c2ccccc2)cc(Cl)c1O
CN(CC(=O)Nc1ccc(F)cc1)C(=O)COC(=O)C1CCN(c2ccc(C(F)(F)F)cn2)CC1
CCCN(CCC)CCCNC(=O)c1cc2c(=O)n(C)c3ccccc3c2n1C
COc1ccccc1CC(=O)N1CCN(S(=O)(=O)c2ccccc2)CC1
O=C(COc1ccccc1)NC1CCCCCCC1
O=C(CC1C(=O)NCCN1C(=O)Nc1ccccc1)Nc1cc(Cl)cc(Cl)c1 (stereo not drawn)
COc1ccc(NS(=O)(=O)c2cccc(C(=O)N3CCN(Cc4cc(OC)ccc4OC)CC3)c2)cc1
Cc1ccc(C(=O)c2no[n+]([O-])c2C(=O)c2ccc(C)cc2)cc1
O=C(NC1CCCC1)c1cc2ccccc2o1
COc1ccc(-n2cc(CNCc3cccnc3)c(-c3cccc(F)c3)n2)cc1
CN1CCCN(Cc2cccc3ccccc23)CC1
